Results: PubChem BioAssay (EPA / NIEHS)
Where “and” joins values, the source holds several entries; their conditions need not be identical. Equal values may be shown once. Calls of active or inactive are those of the source. Rule for the calls: active = hit-call score of the fitted dose curve at least 0.9, where 1 is the maximum; inactive = score below 0.9.

read-out: Interleukin-8 (IL8), CXCL8 (gene 3576); test: BSK_SAg_IL8: BioMAP Diversity Plus: SAg Assay for Interleukin-8 (IL8) Biomarker Activity (AID 2283094); conditions: primary human HUVEC with PBMC; actives raise or lower the signal
Experimental: BSK_SAg is a cell-based, multiplexed-readout assay that uses umbilical vein endothelium and peripheral blood mononuclear cells, a human vascular primary cell co-culture, with measurements taken at 24 hours after chemical dosing in a 96-well plate.BSK_SAg_IL8 is an assay component measured in the BSK_SAg assay. It measures IL-8 antibody related to regulation of gene expression using ELISA technology.Data from the assay component BSK_SAg_IL8 was analyzed into 1 assay endpoint. This assay endpoint, BSK_SAg_IL8, was analyzed with bidirectional fitting relative to DMSO as the negative control and baseline of activity. Using a type of binding reporter, gain or loss-of-signal activity can be used to understand changes in the signaling as they relate to the gene CXCL8. Furthermore, this assay endpoint can be referred to as a primary readout, because this assay has produced multiple assay endpoints where this one serves a signaling function. To generalize the intended target to other relatable targets, this assay endpoint is annotated to the cytokine intended target family, where the subfamily is interleukins.
The levels of cell surface (or secreted, indicated by the prefix "s") biomarker endpoints were measured by ELISA. Overt cytotoxicity to cells in confluent adherent cultures (all systems other than the BT system) was assessed by measuring total protein levels using sulforhodamine B (SRB) staining in parallel cultures at the time of biomarker measurements, indicated as SRB endpoints. For proliferation assays for adherent cell types, individual cell types are cultured at sub-confluence and relative cell numbers quantified by SRB staining at time points optimized for each system (48 h: 3C and CASM3C systems; 72 h: BT and HDF3CGF systems; 96 h: SAg system). SRB was performed by staining cells with 0.1% SRB after fixation with 10% TCA and reading wells at 560 nm.Viability and proliferation of PBMC (T cells) was quantified by Alamar Blue reduction for the SAg and BT systems. For PBMC viability (referred to as PBMC Cytotoxicity within the assay endpoint names), cells were plated (75,000/well in a 96-well plate) and then chemical samples added for 1 h before addition of activators, SEB and TSST-1 (20 ng/mL final concentration each). Cells were incubated for 90 h. Then, Alamar Blue (20 uL/well) (Invitrogen, Cat DAL1100) was added for 6 h, and the plates were read with a fluorescence microplate reader at 546/580 nm (excitation/emission). For PBMC proliferation, cells were plated and activated as above but incubated for only 16 h prior to addition of Alamar Blue. Plates were read after 6 h.

SMILES	AC50	outcome
CCOP(=S)(OCC)OC(Cl)C(Cl)(Cl)Cl (stereo not given)	25.9 µM (active)	–
CCCOCC(=Nc1ccc(Cl)cc1C(F)(F)F)n1ccnc1	15.9 µM (active)	–
CCC(=NOC/C=C/Cl)C1=C(O)CC(C2CCOCC2)CC1=O (stereo not given)	–	inactive
CCCOc1nn(C(=O)NS(=O)(=O)c2ccccc2C(=O)OC)c(=O)n1C	–	inactive
CCCCOC(=O)c1ccccc1C(=O)O	–	inactive
CN(C)C(=O)Nc1cccc(C(F)(F)F)c1	–	inactive
CSC1=N[C@@](C)(c2ccccc2)C(=O)N1Nc1ccccc1	8.81 µM (active)	–
Cc1cc(C2CC2)nc(Nc2ccccc2)n1	–	inactive
CC1=NNC(=O)N(/N=C/c2cccnc2)C1	–	inactive
CCc1cccc(C)c1N(C(=O)CCl)C(C)COC (stereo not given)	–	inactive
CCOC(=O)CC(SP(=O)(OC)OC)C(=O)OCC (stereo not given)	–	inactive
S=C1NCCN1	–	inactive
CNc1cnn(-c2cccc(C(F)(F)F)c2)c(=O)c1Cl	10.9 µM (active)	–
CCCSP(=O)(OCC)SCCC	–	inactive
CC(Oc1cccc(Cl)c1)C(=O)O (stereo not given)	–	inactive
CN(C)[C@@H]1C(=O)C(C(N)=O)=C(O)[C@@]2(O)C(=O)C3=C(O)c4c(O)cccc4[C@@](C)(O)[C@H]3[C@H](O)[C@@H]12	–	inactive
CCOP(=S)(Oc1cnc(C(C)(C)C)nc1)OC(C)C (stereo not given)	30.3 µM (active)	–
CCc1cnc(C2=NC(C)(C(C)C)C(=O)N2)c(C(=O)O)c1 (stereo not given)	–	inactive
C[Si](Cn1cncn1)(c1ccc(F)cc1)c1ccc(F)cc1	16.8 µM (active)	–
Cc1ccn2nc(S(=O)(=O)Nc3c(F)cccc3F)nc2n1	–	inactive

SMILES	AC50	outcome
CCOC(=O)COc1cc(-c2nn(C)c(OC(F)F)c2Cl)c(F)cc1Cl	–	inactive
CCOP(=O)(OCC)Oc1cc(C)nc(C(C)C)n1	–	inactive
Cc1nn(-c2cc(NS(C)(=O)=O)c(Cl)cc2Cl)c(=O)n1C(F)F	–	inactive
COP(=O)(OC)SCn1c(=O)oc2cc(Cl)cnc21	–	inactive
CC(C)[C@H](C(=O)O[C@H](C#N)c1cccc(Oc2ccccc2)c1)c1ccc(Cl)cc1	–	inactive
CC(=NC#N)N(C)Cc1ccc(Cl)nc1	–	inactive
N#CSCSC#N	11.7 µM (active)	–
CCC(=O)Nc1ccc(Cl)c(Cl)c1	–	inactive
CC[C@H](C)[C@H]1O[C@]2(C=C[C@@H]1C)C[C@@H]1C[C@@H](C/C=C(\C)[C@@H](O[C@H]3C[C@H](OC)[C@@H](O[C@H]4C[C@H](OC)[C@@H](NC)[C@H](C)O4)[C@H](C)O3)[C@@H](C)/C=C/C=C3\CO[C@@H]4[C@H](O)C(C)=C[C@@H](C(=O)O1)[C@]34O)O2	2.16 µM (active)	–
O=c1ccc(=O)[nH][nH]1	–	inactive
CN1COCN(Cc2cnc(Cl)s2)C1=N[N+](=O)[O-]	–	inactive
CNC(=O)ON=C(SC)C(=O)N(C)C	–	inactive
O=[N+]([O-])c1cc(C(F)(F)F)c(Cl)c([N+](=O)[O-])c1Nc1ncc(C(F)(F)F)cc1Cl	1.81 µM (active) and 3.64 µM (active)	–
CCCCN(CC)c1c([N+](=O)[O-])cc(C(F)(F)F)cc1[N+](=O)[O-]	–	inactive
CCCSP(=O)(OCC)Oc1ccc(Br)cc1Cl (stereo not given)	26.3 µM (active)	–
CON=C(C(=O)OC)c1ccccc1CON=C(C)c1cccc(C(F)(F)F)c1	3.2 µM (active)	–
C#CC(C)(C)NC(=O)c1cc(Cl)cc(Cl)c1	–	inactive
C#CCC1=C(C)C(OC(=O)C2C(C=C(C)C)C2(C)C)CC1=O (stereo not given)	26 µM (active)	–
COP(=O)(OC)C(O)C(Cl)(Cl)Cl (stereo not given)	–	inactive
CCOP(=S)(OCC)Oc1ccc([N+](=O)[O-])cc1	–	inactive
